Assay outcomes deposited in PubChem BioAssay by National Center for Advancing Translational Sciences (NCATS).
hNpr1 antagonist: Natriuretic polypeptide receptor (hNpr1) antagonism - Primary qHTS | HEK293 hNpr1 GloSensor cGMP, ANP-stimulated luminescence | hit rate 1.6% among 76,000 | Atrial natriuretic peptide receptor 1 (Homo sapiens), P16066 | Potency, µM (series often up to 46.3 µM), without a hit: at the top dose activity change, negative = inhibition, usual class: inhibitors; calls by dose curve; further: nearly all actives have a fitted effect of over 60% in size
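HEK293 cells stably expressing human Npr1 and cGMP GloSensor pGS-40F, loaded 2 h with 2% GloSensor reagent, given compound 30 min at room temperature. Luminescence read before and 20 min after 0.1 nM hNppA.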
GPT2 inh: Primary qHTS assay for inhibitors of Glutamate pyruvate transaminase 2 (GPT2); Alanine aminotransferase 2 (Homo sapiens), Q8TD30; hit rate 0.25% among 100,000; Potency, µM (titrated, usually from 57.7 µM), without a hit: at the top dose activity change, negative = inhibition, most hits filed as inhibitors; Recombinant GPT2, coupled pyruvate oxidase/HRP Amplex Red fluorescence; AID 1671188, 2021; further: nearly all actives have a fitted effect of over 60% in size
Target sequence (Q8TD30 whole entry, looked up): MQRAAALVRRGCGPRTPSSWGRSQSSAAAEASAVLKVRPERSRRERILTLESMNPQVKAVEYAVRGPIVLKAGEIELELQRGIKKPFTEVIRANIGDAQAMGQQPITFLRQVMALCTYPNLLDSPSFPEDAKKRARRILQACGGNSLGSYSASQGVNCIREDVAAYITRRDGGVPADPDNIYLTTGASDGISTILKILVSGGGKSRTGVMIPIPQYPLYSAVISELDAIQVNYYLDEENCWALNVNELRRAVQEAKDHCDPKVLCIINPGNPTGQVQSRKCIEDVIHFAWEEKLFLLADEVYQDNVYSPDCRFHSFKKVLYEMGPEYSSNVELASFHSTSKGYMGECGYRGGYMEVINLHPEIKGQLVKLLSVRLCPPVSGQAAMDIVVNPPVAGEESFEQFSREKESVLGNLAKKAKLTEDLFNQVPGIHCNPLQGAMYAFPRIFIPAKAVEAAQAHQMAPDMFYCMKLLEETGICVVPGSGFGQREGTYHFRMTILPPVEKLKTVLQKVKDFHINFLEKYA
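Fluorescence of coupled pyruvate oxidase/HRP/Amplex Red system (50uM Amplex, 30 min, dark) reports pyruvate formed by GPT2. Enzyme reaction: 10ng/uL GPT2, 2mM L-alanine, 250uM a-KG, 30 min room temperature, pH 7.5; 50uM AOA control.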
NIH3T3 tox: Cytotoxic Profiling in NIH 3T3 Cell Line of Diverse Libraries Using Quantitative High-Throughput Screening. NIH 3T3 viability, CellTiter-Glo ATP luminescence, 48-72 h. Potency, µM (titrated, usually from 96.7 µM), inactives show top-dose activity change, negative = cytotoxicity, actives largely listed as inhibitors. hit rate 4.3% among 94,000. AID 1345082, 2018; further: nearly all actives have a fitted effect of over 55% in size
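Cytotoxicity is measured as loss of cellular ATP: NIH 3T3 cells (400/well) are exposed to compound for 48 or 72 hr at 37 °C, then CellTiter-Glo luminescence is imaged after 10 min at room temperature.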
HEK293 tox: Cytotoxic Profiling in HEK 293 Cell Line of Diverse Libraries Using Quantitative High-Throughput Screening. AID 1345083, 2018. Potency, µM (titrated, usually from 115 µM), without a hit: at the highest dose activity change, negative = cytotoxicity, most hits filed as inhibitors. HEK 293 viability, ATP luminescence (CellTiter-Glo), 48-72 h. hit rate 6.6% among 94,000; further: nearly all actives have a fitted effect of over 60% in size
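Cytotoxicity was scored by loss of ATP-coupled luminescence (CellTiter-Glo) in HEK 293 cells. Compound treatment ran 48 or 72 hr at 37 degree Celsius, 5% CO2, 95% humidity.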
FLuc inh: Firefly luciferase inhibition profiling of diverse chemical library using quantitative high-throughput screening. AID 1347043, 2019. Luciferin 4-monooxygenase (Photinus pyralis), P08659. hit rate 2.5% among 76,000. purified P. pyralis luciferase, luminescence, biochemical. Potency, µM (titrated, usually from 115 µM), usual class: inhibitors; further: nearly all actives have a fitted effect of over 65% in size
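Purified 10nM P. pyralis luciferase with 10uM D-luciferin and 10uM ATP in 50mM Tris acetate pH 7.5, 10mM Mg acetate, 0.01% Tween-20, 0.05% BSA. qHTS titration; luminescence read by CCD imager.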
Numbers without * were called inactive; [ ] = dose if it differs, or a comment. Rows were chosen to be rich in hits. Some 10% of all compounds tested hit in one or more screens of this group. Unless noted, the call rests on the fitted dose curve; in most records, active means well fitted curve in the direction sought with a large enough effect; inconclusive means small, poorly fitted or top-dose-only effect, or another doubt; inactive means no such curve, though single readings can be large; an effect the other way counts as inactive or inconclusive. On the % scale 0 is the no-effect control and ±100 the full control effect; potency means the concentration at half of the fitted maximal effect.

Screening c1ccc(N2CCN(c3cc4c(cn3)CN(Cc3ccncc3)CCN4)CC2)nc1 returned hNpr1 antagonist inconclusive, GPT2 inh 4.9%[88.5 µM], NIH3T3 tox -26.9%[138 µM], HEK293 tox 79.4µM* and FLuc inh inactive.
Screening COCC(=O)N1CCCC(c2nn(C)c(=O)n2C(C)C)C1 (configuration not stated) returned hNpr1 antagonist 0.1%, GPT2 inh -3.6%, NIH3T3 tox -5.9%, HEK293 tox -1.0% and FLuc inh inactive.
CCn1ccnc1CN1CCCC(CO)(Cc2cccc(Cl)c2)C1 (configuration not stated) was read as hNpr1 antagonist -16.4%, GPT2 inh 4.0%, NIH3T3 tox inconclusive, HEK293 tox inconclusive and FLuc inh inactive.
Screening CC(C)C[C@@H]1N[C@H](C(=O)NC2CCC2)Cc2cn(CC3CC3)c3cccc1c23 returned hNpr1 antagonist 3.4%[70.6 µM], GPT2 inh -18.6%[88.5 µM], NIH3T3 tox inconclusive, HEK293 tox 56.2µM* and FLuc inh inactive.
`COC1CCN(C(=O)c2ccnc(-c3nnc4ccc(N(C)C)nn34)c2)CC1` gave hNpr1 antagonist 6.2%[70.6 µM], GPT2 inh 0.8%[88.5 µM], NIH3T3 tox 44.7µM*, HEK293 tox -5.5%[172 µM] and FLuc inh inactive.
OCCNc1cc(N2CCCC(CO)(Cc3ccccc3F)C2)ncn1 (configuration not stated) was read as hNpr1 antagonist inconclusive, GPT2 inh inconclusive, NIH3T3 tox inconclusive, HEK293 tox inconclusive and FLuc inh inactive.
For COCCNC(=O)c1c(-c2ccc(F)cc2)noc1[C@H](C)O the results were hNpr1 antagonist 1.1%[70.6 µM], GPT2 inh 4.2%[88.5 µM], NIH3T3 tox -12.5%[174 µM], HEK293 tox inconclusive and FLuc inh inactive.
Screening COc1cccc(CN2Cc3nc(-c4ccsc4)ccc3OCC2=O)c1 returned hNpr1 antagonist -10.6%[70.6 µM], GPT2 inh -21.2%[88.5 µM], NIH3T3 tox inconclusive, HEK293 tox inconclusive and FLuc inh inactive.
Screening C=CCN(C)C(=O)[C@@H](C)C1CC[C@@]2(C)Cc3sc(CSc4ccccc4)nc3[C@@H](C)[C@@H]2[C@H]1O (some centres not stated) returned hNpr1 antagonist -12.0%, GPT2 inh -16.6%, NIH3T3 tox -33.7%, HEK293 tox -8.7% and FLuc inh inactive.
For C=CCNC(=O)[C@@H]1Cc2cn(Cc3cc(C)on3)c3cccc(c23)[C@H](CC(C)C)N1 the results were hNpr1 antagonist 0.8%[70.6 µM], GPT2 inh 0.3%[88.5 µM], NIH3T3 tox 79.4µM*, HEK293 tox 70.8µM* and FLuc inh inactive.
`Cc1noc2c(NC(C)C)cc(-c3cccc(C(F)(F)F)c3)nc12` gave hNpr1 antagonist -2.6%[70.6 µM], GPT2 inh -27.9%[88.5 µM], NIH3T3 tox inconclusive, HEK293 tox 100µM* and FLuc inh inactive.
CCc1cccc(NC(=O)c2ccc3c(c2)N(C)C2CCCCCN2C3=O)c1 (configuration not stated) was read as hNpr1 antagonist -0.4%, GPT2 inh inactive, NIH3T3 tox inconclusive, HEK293 tox 35.5µM* and FLuc inh inconclusive.
O=C(NC[C@H]1O[C@@H](CC(=O)N2CCCC2)[C@H](O)[C@@H]1O)c1cccc(F)c1 was read as hNpr1 antagonist -2.9%[70.6 µM], GPT2 inh 2.4%[88.5 µM], NIH3T3 tox 4.6%[174 µM], HEK293 tox -5.7%[172 µM] and FLuc inh inactive.
Screening COC(=O)[C@@H]1Cc2c([nH]c3ccccc23)[C@H]2C[C@@H](NCCCn3ccnc3)C[C@@H](c3ccccc3)N21 returned hNpr1 antagonist -2.3%, GPT2 inh inactive, NIH3T3 tox 20µM*, HEK293 tox inconclusive and FLuc inh inactive.
For CCn1cnnc1-c1nn(C)c2c1CN(C(=O)c1n[nH]c(=O)c3ccccc13)CC2 the results were hNpr1 antagonist -8.5%, GPT2 inh 0.3%, NIH3T3 tox -5.9%, HEK293 tox -14.1% and FLuc inh inactive.
COc1ccc(-c2noc(Nc3cc(C)ccc3OC)n2)cc1 was read as hNpr1 antagonist -5.8%, GPT2 inh inactive, NIH3T3 tox inconclusive, HEK293 tox inconclusive and FLuc inh 17.8µM*.
COCCN1CCNc2nc(COc3ccc(Oc4ccccc4)cc3)n(Cc3ccccc3)c2C1=O was read as hNpr1 antagonist -21.7%, GPT2 inh -2.6%, NIH3T3 tox 44.7µM*, HEK293 tox inconclusive and FLuc inh inactive.
`CN(C)c1ccc(-c2nnc([C@H]3CCN(Cc4ccccc4)C3)o2)cc1` gave hNpr1 antagonist -7.5%[70.6 µM], GPT2 inh inactive, NIH3T3 tox inconclusive, HEK293 tox inconclusive and FLuc inh 63.1µM*.
Fc1ccc(-c2ccc3ncc(Nc4ccc5c(c4)OCO5)n3n2)cc1 was read as hNpr1 antagonist -11.0%[70.6 µM], GPT2 inh inconclusive, NIH3T3 tox inconclusive, HEK293 tox 79.4µM* and FLuc inh inactive.
Cn1cc(CNC(=O)C[C@@H]2C[C@H]3O[C@H](CNC4CCCCC4)[C@@H](O)[C@H]3O2)cn1 was read as hNpr1 antagonist 9.9%[70.6 µM], GPT2 inh -0.7%[88.5 µM], NIH3T3 tox inactive, HEK293 tox 1.3%[172 µM] and FLuc inh inactive.
For COCc1ccc2c(c1)c(OC(C)(C)C(=O)N1CCOCC1)nn2Cc1cccnc1 the results were hNpr1 antagonist 2.1%[70.6 µM], GPT2 inh 2.0%[88.5 µM], NIH3T3 tox 31.6µM*, HEK293 tox -9.5%[172 µM] and FLuc inh inactive.
For Cn1ncc2c(C(=O)NC3CC3)cc(-c3ccc(Cl)cc3)nc21 the results were GPT2 inh inconclusive, NIH3T3 tox 79.4µM* and HEK293 tox inconclusive.
For CCN1C(=O)C2(CCN(S(=O)(=O)c3cn(C)cn3)CC2)c2ccccc21 the results were hNpr1 antagonist 2.1%, GPT2 inh inactive, NIH3T3 tox inactive, HEK293 tox 5.8% and FLuc inh inactive.
Screening C[C@H]1[C@@H]2[C@H]3OC(=O)[C@@H](C)[C@@H]3CC[C@@]2(C)CC[C@@H]1NC(=O)c1ccc(C#N)cc1 returned hNpr1 antagonist 0.3%[70.6 µM], GPT2 inh 1.9%[88.5 µM], NIH3T3 tox 89.1µM*, HEK293 tox inconclusive and FLuc inh inactive.
`O=C(c1ccc(CCC2COc3ccccc3O2)cc1)N1CCCCC1` (configuration not stated) gave hNpr1 antagonist inconclusive, GPT2 inh -5.5%, NIH3T3 tox inconclusive, HEK293 tox inconclusive and FLuc inh 35.5µM*.
For O=[N+]([O-])c1cccc(-c2noc([C@@H]3C[C@@H](O)CN3CC3CCCCC3)n2)c1 the results were hNpr1 antagonist -11.7%[70.6 µM], GPT2 inh -21.1%[88.5 µM], NIH3T3 tox inconclusive, HEK293 tox 63.1µM* and FLuc inh inactive.
For CN1C[C@@H](NS(=O)(=O)c2ccc(Cl)cc2)C[C@H]1c1nc(-c2ccc(F)cc2)no1 the results were hNpr1 antagonist -22.0%, GPT2 inh -1.1%, NIH3T3 tox inconclusive, HEK293 tox inconclusive and FLuc inh 39.8µM*.
